The list is not random: actives were taken first. Their share in the collection is about 10%.
HPGD block = inhibitors of human 15-hydroxyprostaglandin dehydrogenase (HPGD). 150,000 tested, 4.3% active. purified HPGD, NADH fluorescence kinetic, PGE2 substrate. AID 894. Potency, µM, for inactives: at the top dose activity change, negative = inhibition, usual class: inhibitors. P15428; also: potency is read from the fitted curve at half-maximal effect
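20 nM HPGD preincubated 15 min at room temperature with compound in 50 mM Tris-HCl pH 8, 0.01% Tween 20. Started with 1 mM NAD+ and 30 uM prostaglandin E2; NADH fluorescence (360/450 nm) read 5 times over 30-s intervals, last minus first.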
ALDH1A1 block = blocks purified human ALDH1A1 activity. AID 1030. 220,000 tested, 7.3% active. Potency, µM (doses to about 75.3 µM), for the others: top-dose activity, negative = inhibition, usual class: inhibitors. Purified ALDH1A1, NADH fluorescence, propionaldehyde substrate;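 also: potency is read from the fitted curve at half-maximal effect; plate controls were no enzyme wells and a reference inhibitor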
LMNA splice mod = LMNA splicing modulation | HeLa LMNA splicing GFP/RFP minigene ratio, 48 h | Potency, µM (top dose mostly 46.1 µM), without a hit: at the highest dose ratio change, negative = inhibition, most hits filed as inhibitors | 200,000 tested, 0.01% active; active = well fitted inhibition curve with a large enough effect in the signal ratio, with a control signal flat, not every such curve was filed as active; inconclusive = small, poorly fitted or top-dose-only effect, or effect the other way, or a change in a side signal; the % refers to the signal ratio; also: potency is read from the fitted curve at half-maximal effect
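S3 HeLa stable clones carrying a lamin A-EGFP splicing minigene plus DsRed2 were seeded at 600 cells/well in Opti-MEM with 2% FBS, pin-dosed and incubated 48 h at 37°C. Acumen cytometry (488 nm) gave the GFP/RFP total-intensity ratio.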
PNC inhibitor = inhibitors of perinucleolar compartment assembly; PC3M PTB-GFP, PNC prevalence imaging, 16 h; hits give low values; activity change (PNC), negative = inhibition, % at 10 µM; 140,000 tested, 3.1% active;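 active = readout at or below -70, meaning at least 70% loss of cells showing the perinucleolar compartment, a nuclear body marking cancer cells; inconclusive = readout between -30 and a set limit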;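 also: plate controls were DMSO wells for no effect and camptothecin positive control wells for full effect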
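PC3M cells stably expressing PTB-GFP, 750–1000 cells/well, treated 16 h at 37 °C with compound (23 nl of library stock), in duplicate. After paraformaldehyde fixation and Hoechst stain, imaged at 20x; PNC prevalence scored by image analysis.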
ALOX12 inhib = blocks human 12-lipoxygenase activity; 150,000 tested, 0.12% active; Potency, µM (doses to about 57.1 µM), without a hit: at the top dose activity change, negative = inhibition, usual class: inhibitors; AID 1452; purified 12-hLO, xylenol orange hydroperoxide absorbance; active = well fitted inhibition curve with a large enough effect; inconclusive = small, poorly fitted or top-dose-only effect; also: potency is read from the fitted curve at half-maximal effect; nearly all actives have a fitted effect of over 55% in size
Target sequence (P18054 whole entry, looked up): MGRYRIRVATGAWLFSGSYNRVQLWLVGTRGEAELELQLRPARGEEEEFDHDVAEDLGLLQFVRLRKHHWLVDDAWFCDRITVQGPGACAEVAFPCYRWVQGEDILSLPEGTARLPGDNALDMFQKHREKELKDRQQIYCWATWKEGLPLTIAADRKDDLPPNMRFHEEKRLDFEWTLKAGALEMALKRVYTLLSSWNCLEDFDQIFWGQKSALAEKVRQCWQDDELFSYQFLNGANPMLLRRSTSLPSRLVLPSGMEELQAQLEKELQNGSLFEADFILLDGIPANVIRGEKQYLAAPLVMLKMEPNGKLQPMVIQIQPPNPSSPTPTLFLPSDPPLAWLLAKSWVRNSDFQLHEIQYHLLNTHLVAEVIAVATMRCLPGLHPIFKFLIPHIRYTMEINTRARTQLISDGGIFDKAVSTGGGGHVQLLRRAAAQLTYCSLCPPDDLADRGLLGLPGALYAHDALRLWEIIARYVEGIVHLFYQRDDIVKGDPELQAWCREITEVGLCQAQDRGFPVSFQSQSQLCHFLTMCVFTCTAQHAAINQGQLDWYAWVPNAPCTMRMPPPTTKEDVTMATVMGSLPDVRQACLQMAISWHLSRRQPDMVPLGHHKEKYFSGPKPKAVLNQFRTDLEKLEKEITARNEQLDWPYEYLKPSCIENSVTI
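Hydroperoxide formation by human 12-lipoxygenase from 40 uM arachidonic acid was followed colorimetrically via ferric-xylenol orange complex, using the 573/405 nm absorbance ratio. Enzyme concentration was 150 nM, with 30 min reaction at room temperature.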
Starred values were filed as active, the others as inactive; [ ] = dose if it differs, or a comment. Unless noted, calls follow the shape of the dose curve; as a rule, active = well fitted inhibition curve with a large enough effect (not every such curve was filed as active); inconclusive = small, poorly fitted or top-dose-only effect, or another doubt; inactive = no such curve, though single readings can be large or run the other way. Unless noted, % is scaled to controls: 0 for no effect and ±100 for the full control effect.

O=C(CSc1nnc(-c2ccncc2)o1)Nc1ccccc1Cl was read as HPGD block -8%, ALDH1A1 block -5%, LMNA splice mod -4%, PNC inhibitor -90* and ALOX12 inhib -3%.
`O=C(/C=C/c1c[nH]c2ccccc12)c1ccccc1` gave HPGD block 16µM*, ALDH1A1 block 3.2µM*, LMNA splice mod inconclusive, PNC inhibitor 31 and ALOX12 inhib -7%.
O=C(O)c1ccc(NC(=S)NC(=O)c2cccc(COc3ccccc3)c2)cc1 was read as ALDH1A1 block 3.5µM* and LMNA splice mod inconclusive.
`CCOC(=O)CSc1nc2ccc(NC(=O)CSc3nnnn3Cc3ccccc3)cc2s1` gave HPGD block -11%, ALDH1A1 block 14µM*, LMNA splice mod -6%, PNC inhibitor -2 and ALOX12 inhib 7%.
`Cc1c(C(=O)O)cccc1-c1ccc(/C=C2/NC(=O)N(c3ccccc3)C2=O)o1` gave ALDH1A1 block 5.6µM* and LMNA splice mod 4%[46 µM].
`Cc1c(NS(=O)(=O)c2ccc(Cl)c(C(=O)OCC(=O)NCc3ccco3)c2)c(=O)n(-c2ccccc2)n1C` gave ALDH1A1 block -2%.
`O=C(/C=C/c1ccccc1)N1CCN(Cc2cc(=O)n3nc(-c4ccccc4)sc3n2)CC1` gave LMNA splice mod 0%[46 µM].
`c1ccc(-c2ccc(C3=Nn4c(Cn5nnc6ccccc65)nnc4SC3)cc2)cc1` gave HPGD block 18µM*, ALDH1A1 block 28µM*, LMNA splice mod 7%, PNC inhibitor -6 and ALOX12 inhib 3%.
Screening CCN(CC)C(=O)c1ccc(-c2ccccc2)cc1 returned HPGD block 0.63µM*, ALDH1A1 block inconclusive, LMNA splice mod 14%, PNC inhibitor 3 and ALOX12 inhib -2%.
`O=C(Nc1ccccc1C(F)(F)F)Nc1cccc2ccccc12` gave HPGD block -23%, ALDH1A1 block -1%, LMNA splice mod 26%, PNC inhibitor -6 and ALOX12 inhib -1%.
Cc1oc(-c2ccccc2)cc1C(=O)Nc1ccccc1 was read as HPGD block -11%, ALDH1A1 block 6%, LMNA splice mod 7%, PNC inhibitor inconclusive and ALOX12 inhib -8%.
COc1ccc(Cn2nnnc2C(c2ccccc2)N2CCN(C3CCCC3)CC2)cc1 (stereo unspecified) was read as HPGD block -9%, ALDH1A1 block 8.9µM*, LMNA splice mod 5%, PNC inhibitor inconclusive and ALOX12 inhib -5%.
`O=C(NCCO)C(=O)NCC1OCCCN1S(=O)(=O)c1cccs1` (stereo unspecified) gave HPGD block -4%, ALDH1A1 block 18µM*, LMNA splice mod -6%, PNC inhibitor -80* and ALOX12 inhib -1%.
Screening COc1ccc(C)cc1-n1nnnc1SCn1nnc2ccccc2c1=O returned HPGD block -15%, ALDH1A1 block 18µM*, LMNA splice mod -18%, PNC inhibitor -16 and ALOX12 inhib -2%.
CN(Cc1ccccc1)C(=O)c1nc2ccccn2c1CNCCOc1cccnc1 was read as ALDH1A1 block 25µM*.
Cc1nc(NC(=S)Nc2ccccc2)sc1C was read as ALDH1A1 block 22µM* and LMNA splice mod inconclusive.
For COc1ccc(Oc2ccc(N/C=C3\CCCC3=O)cc2)cc1 the results were HPGD block -16%, ALDH1A1 block inconclusive, LMNA splice mod inconclusive, PNC inhibitor -12 and ALOX12 inhib -6%.
For CCCCCCCCC1OC1CCCCCCCC(=O)O (stereo unspecified) the results were HPGD block -4%, ALDH1A1 block 11% and ALOX12 inhib -1%.
COc1ccc(Cn2ccnc2SCC(=O)Nc2ccc(C)cc2C)cc1 was read as LMNA splice mod 3%[46 µM].
